Measurements published in the supplement of paper PMC10338343.
± gives the standard deviation.

What follows are sequences tested on MILI (PIWIL2) piRISC loaded with piRNA #1 (26 nt) (assay: pre-steady-state target cleavage rate (min^-1); guide: piRNA #1 5'p-UGAGGUAGUAGGUUGUAUAGUAUCCA; MIWI and MILI are mouse PIWI proteins and EfPiwi is from a freshwater sponge; tags in brackets are library labels; higher = faster piRNA-guided slicing of the target). Details: auxiliary factor: 500 nM mouse GTSF1.
In short: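 Active affinity-purified piRISC (1 nM) loaded with one synthetic guide was mixed with a transcribed, DNA-blocked target RNA library (0.1 nM), with or without 500 nM GTSF1 partner protein, in HEPES–potassium acetate buffer at 33 °C for 0–8 or 0–960 min. Uncleaved targets were sequenced, normalised to depth and to weakly complementary targets, and pooled across three trials, with k3 capped at 0.0001 min^-1. The pre-steady-state cleavage rate was determined with a burst-and-steady-state fit.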
GGAGACCUAUGAUUAGCAACCUACUACCUCA was tested, and the “pre-steady-state target cleavage rate” value was 0.00597 ± 0.0035. With GGAGACCUAUGAUAACAACCUACUGACCUCA the “pre-steady-state target cleavage rate” value was 0.00368 ± 0.0025. In the case of GGAGACCUAUGUAUACAACGAACUACCUCA, the “pre-steady-state target cleavage rate” value is reported as 0.00287 ± 0.002. In the case of GGAGACCUAUGAUAAGAACCUACUUCCUCA, the “pre-steady-state target cleavage rate” value is reported as less than 0.0001. GGAGACCUUACUAUUCAACCUACUAGCUCA was tested, and the “pre-steady-state target cleavage rate” value was 0.0771 ± 0.014. GGAGACCUAUGAUAUGUUUCUACUACCUCA was tested, and the “pre-steady-state target cleavage rate” value was less than 0.0001. For GGAGACCUAUGAUUAUAACCUACUACCUCA, the “pre-steady-state target cleavage rate” value was 0.00484 ± 0.0026. With GGAGACCUAUGAAUACAACCUACGUACCUCA the “pre-steady-state target cleavage rate” value was 0.00396 ± 0.0023. In the case of GGAGACCUAUGAUAUGUACCUAGUACCUCA, the “pre-steady-state target cleavage rate” value is reported as less than 0.0001. For GGAGUGGAUUCUAUACAACCUACAACCUCA, the “pre-steady-state target cleavage rate” value was 0.0777 ± 0.0074. In the case of GGAGACGAUACUAAACAACCUACUAGCUCA, the “pre-steady-state target cleavage rate” value is reported as 0.111 ± 0.019. In the case of GGAGACCUUACUAUACUACCUACUACCACA, the “pre-steady-state target cleavage rate” value is reported as 0.173 ± 0.014. For GGAGACCAUACUAUACAACCUACUCCUCA, the “pre-steady-state target cleavage rate” value was 0.0178 ± 0.0057. GGAGACCAUACUAUAGAACGUACUACCUCA was tested, and the “pre-steady-state target cleavage rate” value was 0.00933 ± 0.0017. In the case of GGAGACCUAUGUAUACAACCUACAAGCUCA, the “pre-steady-state target cleavage rate” value is reported as 0.0033 ± 0.0026. With GGAGUGGAUACUAAAGAACCUACUACCUCA the “pre-steady-state target cleavage rate” value was 0.167 ± 0.011. With GGAGACCUAUGAUAUGUACCAUCUACCUCA the “pre-steady-state target cleavage rate” value was less than 0.0001. For GGAGACCUAUGUUUAGAACCUACUACCUCA, the “pre-steady-state target cleavage rate” value was 0.00346 ± 0.0023. In the case of GGAGACCUAUGAUUACAACCUACUAUCUCA, the “pre-steady-state target cleavage rate” value is reported as 0.00332 ± 0.0022. For GGAGACCUAACUAUACAUGCUACUACCUCA, the “pre-steady-state target cleavage rate” value was 0.0788 ± 0.013. For GGAGACCAAACUAUAGAACCUACUACCUCA, the “pre-steady-state target cleavage rate” value was 0.13 ± 0.028. With GGAGACCUAUCUAUUCAACCUACAACCUCA the “pre-steady-state target cleavage rate” value was 0.0889 ± 0.011. In the case of GGAGACCUAACUAUACAACGUAGUACCUCA, the “pre-steady-state target cleavage rate” value is reported as 0.00851 ± 0.0056. GGAGACCAUACUUUACAACCUACAACCUCA was tested, and the “pre-steady-state target cleavage rate” value was 0.14 ± 0.018. For GGAGACCUAUGUAUACAUCGUACUACCUCA, the “pre-steady-state target cleavage rate” value was 0.00791 ± 0.003. In the case of GGAGACCUAAGUAUACAACCUAGUACCUCA, the “pre-steady-state target cleavage rate” value is reported as 0.0133 ± 0.0034. In the case of GGAGACCUAUGAUAACAACCUACUACCUUCA, the “pre-steady-state target cleavage rate” value is reported as 0.00428 ± 0.0025. For GGAGACCUAUGUUACAACCUACUACCUCA, the “pre-steady-state target cleavage rate” value was 0.0425 ± 0.0076. For GGAGACCUAACUAUAGAACCUACUACGUCA, the “pre-steady-state target cleavage rate” value was 0.0322 ± 0.01. With GGAGACCUAUGAAUACAACCUCCUACCUCA the “pre-steady-state target cleavage rate” value was 0.00498 ± 0.0023. GGAGACCUAUGUAUACAACGUACUUCCUCA was tested, and the “pre-steady-state target cleavage rate” value was 0.0105 ± 0.0026. GGAGACCUUACAAUACAACCUACUACCACA was tested, and the “pre-steady-state target cleavage rate” value was 0.133 ± 0.015. In the case of GGAGACCUAUGUAUACUACCUACUACGUCA, the “pre-steady-state target cleavage rate” value is reported as 0.0155 ± 0.0032. For GGAGACCUAAGUAUACAACGUACUACCUCA, the “pre-steady-state target cleavage rate” value was 0.0111 ± 0.0021. In the case of GGAGAGGAUUCUAUACAACCUACUUCCUCA, the “pre-steady-state target cleavage rate” value is reported as 0.00504 ± 0.0027. In the case of GGAGACGAUACUUUACAACGUACUACCUCA, the “pre-steady-state target cleavage rate” value is reported as 0.0294 ± 0.0045. For GGAGACCUAUGAUAUCAAACUACUACCUCA, the “pre-steady-state target cleavage rate” value was 0.00495 ± 0.0026. In the case of GGAGACCUAACAAUACAACCUACUAGCUCA, the “pre-steady-state target cleavage rate” value is reported as 0.0462 ± 0.017. For GGAGACCUAUGAUAACAACCUACUGCCUCA, the “pre-steady-state target cleavage rate” value was 0.00428 ± 0.0031. GGAGACCUAUGUAUACAACCUCACUACCUCA was tested, and the “pre-steady-state target cleavage rate” value was 0.00401 ± 0.0027.
